The values that follow come from PubChem BioAssay (NCATS).

Each structure is given as a SMILES string. Results filed as inconclusive are left out. The source made the active and inactive calls. Unless noted, the call rests on the fitted dose curve; in most records, active means well fitted curve in the direction sought with a large enough effect; inconclusive means small, poorly fitted or top-dose-only effect, or another doubt; inactive means no such curve, though single readings can be large; an effect the other way counts as inactive or inconclusive.

Test [1] concerns the target Cytochrome P450 2C9 (Homo sapiens) (UniProt P11712). The test can be described thus: Cytochrome P450 family 2 subfamily C member 9 (CYP2C9) small molecule antagonists: luciferase biochemical (cell-free) qHTS assay (AID 1645842; active means well fitted curve in the direction sought with a large enough effect in the repeat runs; an effect the other way counts as inactive or inconclusive; further: potency means the concentration at half of the fitted maximal effect; nearly all actives have a fitted effect of over 55% in size). An outline of the steps: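 Luminescence, after 20 min with luciferin detection reagent, reflected CYP2C9 turnover during a 1 h NADPH-driven reaction at 37C. Enzyme-substrate mix contained 0.4% bovine serum albumin and was preincubated with compound 10 min at room temperature.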

Test [2] can be described thus: Primary fluorescence-based thiol-reactive (MSTI) qHTS assay for identification of artifact compounds. (AID 1845221). Further: nearly all actives have a fitted effect of over 65% in size. Further: potency means the concentration at half of the fitted maximal effect. An outline of the steps:
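Probe: MSTI 4 uM, PBS pH 7.4, 2% DMSO. Incubation 1 h, RT, light-protected. Readout fluorescence 525/598 nm.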
For orientation: In qHTS, concentration-response curves come from the screen itself.

The test system of test [3] is PA-1. The experiment in a line: Primary qHTS to identify gynecologic anti-cancer compounds using libraries of approved drugs and bioactive compounds (AID 1345084). Further: nearly all actives have a fitted effect of over 55% in size. Further: potency means the concentration at half of the fitted maximal effect. The note with it: Gynecologic cancer cell panel viability, ATPlite luminescence, 48 h; series mostly up to 57.5 µM. An outline of the steps: (§1)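 Cell viability after 48 h drug treatment, ATPlite luminescence readout; five doses.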

In test [4] the test system is SKOV3. The test is described as above. Particulars: Gynecologic cancer cell panel viability, ATPlite luminescence, 48 h; series mostly up to 57.5 µM. An outline of the steps:
as §1

The nature of test [5]: P-glycoprotein substrates identified in KB-8-5-11 adenocarcinoma cell line, qHTS therapeutic library screen (AID 1346987). Further: potency means the concentration at half of the fitted maximal effect; nearly all actives have a fitted effect of over 65% in size. An outline of the steps: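 P-gp-mediated resistance screen: KB-8-5-11 cells treated 72 h with compounds in dose-response. CellTiter-Glo viability.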
The subject of test [6] is Zika virus NS2B-NS3 protease (unlinked complex). The experiment in a line: Primary screen GU Rhodamine qHTS for Zika virus inhibitors: Unlinked NS2B-NS3 protease assay (AID 1347159). Further: on the % scale 0 is the no-effect control and ±100 the full control effect; nearly all actives have a fitted effect of over 60% in size. In a few lines: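 Compounds, tested up to 114 microM, were incubated for 15 minutes with 25 nM unlinked NS2B-NS3 protease at pH 8.0. Cleavage of 1.5 microM Rhodamine110 substrate was then followed by fluorescence for 15 minutes.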

For test [7], the target named is Cytochrome P450 2D6 (Homo sapiens) (UniProt P10635). The test can be described thus: Cytochrome P450 family 2 subfamily D member 6 (CYP2D6) small molecule antagonists: luciferase biochemical (cell-free) qHTS assay (AID 1645840; active means well fitted curve in the direction sought with a large enough effect in the repeat runs; an effect the other way counts as inactive or inconclusive; further: nearly all actives have a fitted effect of over 55% in size; further: potency means the concentration at half of the fitted maximal effect; on activity change, negative = inhibition: on the % scale 0 is the no-effect control and ±100 the full control effect). In a few lines:
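P450-Glo luminescent screen: recombinant CYP2D6 enzyme–proluciferin substrate mix preincubated with compound 10 min at room temperature, then NADPH regeneration added for 1 h at room temperature. Detection reagent added for 20 min; luciferin light read as relative luminescence units.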

The target in test [8] is Catechol O-methyltransferase (Homo sapiens) (UniProt P21964). The experiment in a line: Confirmatory Screen for Target Class Profiling of Small Molecule Inhibitors of Methyltransferases (AID 1745852; calls by dose curve; further: potency means the concentration at half of the fitted maximal effect; on activity change, negative = inhibition: on the % scale 0 is the no-effect control and ±100 the full control effect). Particulars: MTase-Glo luminescence, SAH detection, recombinant enzyme; measured here: COMT max response; stronger effect = lower value.
Catechol O-methyltransferase (Homo sapiens), sequence (P21964 whole entry, looked up): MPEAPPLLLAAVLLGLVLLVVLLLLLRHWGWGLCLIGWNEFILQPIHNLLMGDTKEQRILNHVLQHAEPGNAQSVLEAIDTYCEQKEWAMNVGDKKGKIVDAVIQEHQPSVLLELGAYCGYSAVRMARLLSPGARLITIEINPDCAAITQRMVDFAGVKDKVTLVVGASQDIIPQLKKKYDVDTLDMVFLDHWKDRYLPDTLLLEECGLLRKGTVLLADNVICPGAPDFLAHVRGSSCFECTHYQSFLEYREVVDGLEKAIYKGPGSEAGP
Test [9] deals with Guanidinoacetate N-methyltransferase (Homo sapiens) (UniProt Q14353). The test is described as above. Particulars: activity change, negative = inhibition: at 57.3 µM (top of the series) unless noted.
In test [10] the target is Nicotinamide N-methyltransferase (Homo sapiens) (UniProt P40261). The description is as above. The note with it: MTase-Glo luminescence, SAH detection, recombinant enzyme; measured here: NNMT max response; stronger effect = lower value.
Nicotinamide N-methyltransferase (Homo sapiens), sequence (P40261 whole entry, looked up): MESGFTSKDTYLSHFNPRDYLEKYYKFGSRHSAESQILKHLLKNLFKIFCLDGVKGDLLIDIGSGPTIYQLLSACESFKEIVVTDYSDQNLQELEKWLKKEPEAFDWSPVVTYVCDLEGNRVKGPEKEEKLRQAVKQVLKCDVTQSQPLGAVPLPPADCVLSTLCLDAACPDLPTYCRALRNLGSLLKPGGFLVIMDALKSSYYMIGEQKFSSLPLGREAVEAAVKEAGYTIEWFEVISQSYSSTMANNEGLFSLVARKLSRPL
Test [11] has as its target Phenylethanolamine N-methyltransferase (Homo sapiens) (UniProt P11086). Described as above. Particulars: MTase-Glo luminescence, SAH detection, recombinant enzyme; measured here: PNMT max response; stronger effect = lower value.
Test [12] relates to CAOV3. The test can be described thus: Primary qHTS to identify gynecologic anti-cancer compounds using libraries of approved drugs and bioactive compounds (AID 1345084). Further: nearly all actives have a fitted effect of over 55% in size. Further: potency means the concentration at half of the fitted maximal effect. The note with it: Gynecologic cancer cell panel viability, ATPlite luminescence, 48 h; series mostly up to 57.5 µM. An outline of the steps: as §1
Test [13] relates to HACAT. The experiment in a line: qHTS assay to identify novel small-molecules to repurpose for Merkel cell carcinoma treatment (AID 1296009). Further: nearly all actives have a fitted effect of over 60% in size. The note with it: MCC and control cell lines, CellTiter-Glo viability, 72 h; at 44.8 µM (top of the series) unless noted. In a few lines: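 Cells were incubated with compound for 72 hr at 37 degree celsius before CellTiter-Glo addition. Luminescence was normalized with no-cell wells as full cytotoxicity and DMSO as baseline.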

Test [14] concerns CRL-7250. The experiment in a line: Cytotoxic Profiling of Annotated Libraries Using Quantitative High-Throughput Screening (AID 1296008). Further: on the % scale 0 is the no-effect control and ±100 the full control effect; nearly all actives have a fitted effect of over 60% in size. The note with it: Five cell lines viability, CellTiter-Glo ATP luminescence, 48-72 h; max response: stronger effect = lower value. An outline of the steps: (§2)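 Cells exposed to compounds for 48 or 72 hr at 37 degrees Celsius. Viability read as ATP-coupled luminescence with CellTiter-Glo after 10 min at room temperature.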

Test [15] can be described thus: Tertiary RLuc qRT-PCR qHTS assay for Zika virus inhibitors (AID 1347169). In a few lines:
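Inhibition of ZIKV-RLuc replication in Vero cells, read as Renilla luminescence 1-1.5 hrs after live-cell substrate addition, following 48-72 hrs infection at MOI 1-2 in presence of compound.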
For orientation: In qPCR the cycle at which signal appears reflects the starting amount.

The nature of test [16]: qHTS to identify inhibitors of the type 1 interferon - major histocompatibility complex class I in skeletal muscle: primary screen against the NCATS Mechanism Interrogation Plate v5.0 (MIPE) Libary (AID 1347411).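 Further: plate controls were vehicle for no effect and reference inhibitor for full effect; nearly all actives have a fitted effect of over 65% in size.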 In a few lines:
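Cells were genome-edited human myoblasts carrying a HiBit tag on endogenous HLA-B. They were treated with IFN-beta (4.0 ng/ml) and titrated compounds (top 46 uM) for 24 hrs before lytic HiBiT detection.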

The test system of test [17] is NIH3T3. The experiment in a line: Cytotoxic Profiling of Annotated Libraries Using Quantitative High-Throughput Screening (AID 1296008). Further: on the % scale 0 is the no-effect control and ±100 the full control effect; nearly all actives have a fitted effect of over 60% in size. Particulars: Five cell lines viability, CellTiter-Glo ATP luminescence, 48-72 h; max response: stronger effect = lower value. In a few lines:
as §2
In general terms: ATP-based viability assays read luminescence as a measure of living cells.

Cytochrome P450 2C9 (Homo sapiens), sequence (P11712 whole entry, looked up): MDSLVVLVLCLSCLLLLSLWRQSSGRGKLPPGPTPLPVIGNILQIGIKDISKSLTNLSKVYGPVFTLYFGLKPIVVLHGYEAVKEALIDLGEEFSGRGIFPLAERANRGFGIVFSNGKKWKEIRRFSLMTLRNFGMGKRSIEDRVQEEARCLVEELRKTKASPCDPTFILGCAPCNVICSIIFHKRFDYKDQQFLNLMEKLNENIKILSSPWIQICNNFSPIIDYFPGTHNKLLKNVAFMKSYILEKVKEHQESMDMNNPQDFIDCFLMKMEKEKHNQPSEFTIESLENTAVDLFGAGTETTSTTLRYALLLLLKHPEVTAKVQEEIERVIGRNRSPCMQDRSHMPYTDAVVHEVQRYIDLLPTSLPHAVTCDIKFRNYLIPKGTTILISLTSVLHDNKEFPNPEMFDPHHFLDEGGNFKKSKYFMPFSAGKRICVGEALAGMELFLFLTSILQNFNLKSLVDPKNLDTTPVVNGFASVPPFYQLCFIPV
Cytochrome P450 2D6 (Homo sapiens), sequence (P10635 whole entry, looked up): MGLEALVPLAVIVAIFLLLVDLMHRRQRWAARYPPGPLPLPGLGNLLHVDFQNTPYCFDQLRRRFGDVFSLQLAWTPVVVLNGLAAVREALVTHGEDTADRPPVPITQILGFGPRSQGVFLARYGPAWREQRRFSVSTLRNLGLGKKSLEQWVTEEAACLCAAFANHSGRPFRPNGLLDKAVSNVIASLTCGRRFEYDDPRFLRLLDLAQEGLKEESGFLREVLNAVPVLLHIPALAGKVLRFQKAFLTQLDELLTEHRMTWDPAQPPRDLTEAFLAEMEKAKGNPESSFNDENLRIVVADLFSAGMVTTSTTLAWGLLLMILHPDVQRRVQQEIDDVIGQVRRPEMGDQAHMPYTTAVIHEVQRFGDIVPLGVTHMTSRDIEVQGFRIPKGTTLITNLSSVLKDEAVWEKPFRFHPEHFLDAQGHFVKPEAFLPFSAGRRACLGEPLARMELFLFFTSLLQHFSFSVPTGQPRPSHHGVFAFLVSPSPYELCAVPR
Phenylethanolamine N-methyltransferase (Homo sapiens), sequence (P11086 whole entry, looked up): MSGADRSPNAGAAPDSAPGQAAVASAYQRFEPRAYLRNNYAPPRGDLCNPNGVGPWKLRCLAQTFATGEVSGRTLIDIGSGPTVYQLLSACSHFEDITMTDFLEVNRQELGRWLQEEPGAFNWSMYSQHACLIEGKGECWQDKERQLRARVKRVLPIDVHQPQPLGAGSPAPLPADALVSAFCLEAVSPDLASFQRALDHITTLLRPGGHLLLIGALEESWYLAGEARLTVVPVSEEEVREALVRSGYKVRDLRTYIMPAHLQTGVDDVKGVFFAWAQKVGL

`COc1cc2ncnc(Oc3cccc(NC(=O)Nc4cc(C(C)(C)C(F)(F)F)on4)c3)c2cc1OC`: the Potency in test [1] was 12 µM (active). Also, the Potency entry in test [2], in test [3] and in test [4] was “inactive” throughout.
Turning to `O=[N+]([O-])c1ccc(-[n+]2nc(-c3ccccc3)nn2-c2ccc(I)cc2)cc1`, the Potency is 18.4 µM (active) in test [5]; 5.35 µM (active) in [7]; 19 µM (active) in test [1]; 21.5 µM (active) in test [9]; 11.2 µM (active) in test [12]. For the same compound, the Potency result in test [6], in test [3] and in test [4] was “inactive” each time. In addition, the activity in test [8] was -47.4%; in test [10] it was -39.3%; in [11], -49.2%.
`CC(C)[C@@H](C)/C=C/[C@@H](C)[C@H]1CC[C@H]2C3=CC=C4C[C@@H](O)CC[C@]4(C)C3=CC[C@]12C`: the Potency result in test [2], in test [12] and in test [3] was “inactive” each time. For the same compound, the outcome in [13] is “inactive”.
As for `COc1cc2ncnc(Nc3ccc(Oc4ccccc4)cc3)c2cc1OC`, the Potency is 19 µM (active) in [7], 16.9 µM (active) in [1] and 28.2 µM (active) in test [4].
With `CCCCn1c(-c2ccccc2)nc(-c2ccccc2)c1CN(Cc1ccc2c(c1)OCO2)Cc1ccc2c(c1)OCO2`, the Potency entry in test [6], in [12], in [3] and in test [4] was “inactive” in each case. For the same compound, the Potency in [7] is 0.849 µM (active); in [1], 2.68 µM (active).
As to `COc1ccc(Cl)cc1[C@@]1(F)C(=O)Nc2cc(C(F)(F)F)ccc21`, the Potency in [7] was 23.9 µM (active); in test [1], 6.01 µM (active). For the same compound, in test [2], the Potency result is “inactive”. For the same compound, the max response in test [14] was -2.43% (inactive).
As for `CC1CCN(c2cc(NC(=O)c3ccccc3)ncn2)CC1`, the Potency in test [5] was 16.4 µM (active); in test [1] it was 9.52 µM (active). The Potency result in test [7] and in test [4] was “inactive” each time. The max response in [14] is -6.14% (inactive).
As to `COc1ccccc1NC(=O)Nc1ccc2ccccc2c1`, the Potency entry in test [2], in [12], in [3] and in test [4] was “inactive” each time.
Consider `CS(=O)(=O)c1ccc(-c2cn3ccccc3n2)cc1`, for which, in [15], the Potency entry was “inactive”. Moreover, the Potency was 5.49 µM (active) in test [7], 13.8 µM (active) in [1], 17.8 µM (active) in test [3] and 8.91 µM (active) in test [4].
Turning to `Cc1nc2ccc(C(=O)N3CCC4(CC3)CC(=O)c3c(cnn3C(C)C)C4)cc2[nH]1`, the Potency result in test [16] is “inactive”.
Regarding `C=C1C(=O)O[C@@H]2CC(C)=C([C@@H](C)CCCO)[C@@H](OC(=O)C(C)C)[C@H]12`, the results for the activity in [8], in [10] and in test [11] were -63.9%, -0.804% and 1.36%, respectively. The same compound returned an activity change, negative = inhibition in test [9] of 0%. In addition, the Potency in test [2] was 14.7 µM (active). Also, the max response in test [17] was -12.2% (inactive).
For `Oc1ccc(Nc2nc(-c3ccc(Cl)cc3)cs2)cc1`, the Potency entry in [6] and in test [12] was “inactive” in each case. For the same compound, in test [2], the Potency was 1.5 µM (active).
